TGFb inhibitor = inhibitors of TGF-b signaling. Potency, µM (series often up to 46.1 µM), inactives show at the top dose activity, negative = inhibition, hits mostly inhibitors. HepG2 CAGA-GFP TGF-b/SMAD3 reporter, GFP fluorescence, 18 h; TGF-beta stimulated, 500 pg/mL final. 1.2% of 410,000 active; also: potency is read from the fitted curve at half-maximal effect; % is scaled to controls: 0 for no effect and ±100 for the full control effect; nearly all actives have a fitted effect of over 65% in size
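First, reporter cells (HEPG2 CAGA-GFP) rested 2 h at 37 degrees C. Next, compounds were pinned in and TGF-beta added to 500 pg/mL final. After 18 h, GFP was imaged per cell and summed per well.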
DRD3 antagonist = D3 dopamine receptor (human) antagonism; D3R cells, DiscoveRx beta-arrestin luminescence, antagonist mode; hits give low values; max response, negative = inhibition, %; 2.5% of 360,000 active; P35462; in the data active = max response below about -50%; inconclusive = no clear call, values can overlap the other calls; also: % is scaled to controls: 0 for no effect and ±100 for the full control effect
Target sequence (P35462 whole entry, looked up): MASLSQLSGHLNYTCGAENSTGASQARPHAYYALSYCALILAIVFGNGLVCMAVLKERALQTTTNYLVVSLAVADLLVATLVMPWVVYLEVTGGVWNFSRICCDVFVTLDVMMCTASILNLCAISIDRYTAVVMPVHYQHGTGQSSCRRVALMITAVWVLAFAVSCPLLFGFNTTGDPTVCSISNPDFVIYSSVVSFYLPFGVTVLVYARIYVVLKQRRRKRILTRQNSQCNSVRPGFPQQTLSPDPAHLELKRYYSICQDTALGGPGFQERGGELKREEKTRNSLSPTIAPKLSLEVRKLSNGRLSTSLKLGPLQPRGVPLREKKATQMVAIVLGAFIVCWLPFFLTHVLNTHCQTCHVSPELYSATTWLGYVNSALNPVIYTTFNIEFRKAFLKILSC
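Cells expressing the human receptor were seeded at 1500 cells/well, incubated overnight at 37 degrees C in 5% CO2, then exposed to library compounds with dopamine controls for 90 minutes at 37 degrees C before luminescent detection.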
S2 tox = cell viability loss in ATXN counter-screen | 0.49% of 400,000 active | Potency, µM (titrated, usually from 56.7 µM), actives largely listed as cytotoxic | S2 cells (HEK-293 line with an ATXN2-luciferase reporter) viability, CellTiter-Fluor protease fluorescence, 24 h; also: potency is read from the fitted curve at half-maximal effect; nearly all actives have a fitted effect of over 40% in size
HepG2 viability = HepG2 cytotoxicity, counter-screen for TGF-b inhibitors | 0.76% of 410,000 active | AID 588856 | Potency, µM (doses to about 46.1 µM), inactives show at the top dose activity change, negative = cytotoxicity, usual class: cytotoxic | HepG2 CAGA-GFP viability, ATP luminescence, 18 h; also: potency is read from the fitted curve at half-maximal effect
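CellTiter-Glo luminescence gave cytotoxicity after 18 hours at 37 degrees C. The cells were HepG2 CAGA-GFP in 1% FBS DMEM, stimulated with 500 pg/mL TGF-beta after compound addition. %Activity was normalised to no-cell wells (complete cell-killing) and DMSO (no toxicity), and curves were fitted and classified.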
ATXN2 expr inh = inhibitors of ATXN2 expression | HEK-293 ATXN2-luciferase reporter, luminescence, 24 h | Potency, µM (highest dose often 57 µM), for inactives: top-dose activity change, negative = inhibition, actives largely listed as inhibitors | 0.72% of 360,000 active; also: potency is read from the fitted curve at half-maximal effect; % is scaled to controls: 0 for no effect and ±100 for the full control effect; nearly all actives have a fitted effect of over 55% in size
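ATXN2-luciferase reporter cells (luciferase flanked by upstream and downstream ATXN2 gene portions) were treated 24 h at 37 °C with compounds at up to 57 uM. SteadyGlo luminescence gave expression; GF-AFC fluorescence gave viability.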
D3 ag = agonists of human D3 dopamine receptor; P35462; D3R DiscoveRx beta-arrestin cells, luminescence, 90 min; max activation, %; 0.58% of 410,000 active; AID 652048; in the data active = max activation above about 30%; also: 0% is about no effect
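Agonist-mode cell screen: cells plated at 1500/well and incubated overnight at 37 °C, then exposed to library compounds for 90 min at 37 °C. Detection reagent was added for 30–60 min at room temperature, and luminescence was read.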
An asterisk follows results filed as active; i = inactive; ? = inconclusive; . = not tested or not shown; [ ] = dose if it differs, or a comment. In the library only some 4.7% were active in any assay of this set; here they are far more common. Unless noted, calls follow the shape of the dose curve; as a rule, active = well fitted curve in the direction sought with a large enough effect; inconclusive = small, poorly fitted or top-dose-only effect, or another doubt; inactive = no such curve, though single readings can be large; an effect the other way counts as inactive or inconclusive.

SMILES | TGFb inhibitor | DRD3 antagonist | S2 tox | HepG2 viability | ATXN2 expr inh | D3 ag
Cc1sc2ncnc(NC3CCN(Cc4ccccc4)CC3)c2c1C | ? | -75* | i | -22% | -30% | -12
Fc1cc2[nH]cnc2cc1Cl | 20% | 0 | i | 39% | -1% | -2
Nc1ncn(C(=S)Nc2ccccc2)n1 | 8.9µM* | ? | ? | -47% | ? | -7
C=C(C(=O)c1ccccc1)C(c1ccccc1)C(C)C(=O)c1ccccc1 (configuration not stated) | ? | -20 | . | -86% | -28% | -4
COc1ccc2[nH]c3c(c2c1)CCN1C(=O)C(CC(=O)NCCCN(C)C)C[C@H](C(=O)N2CCCCC2)[C@@]31CCc1ccccc1 (some centres not stated) | -13% | -11 | i | -35% | 3% | 1
COP(=O)(OC)OC(C(=O)c1ccccc1)c1ccc(Cl)cc1 (configuration not stated) | . | -25 | . | . | . | -13
CC(CN1CCNCC1)(NS(=O)(=O)c1ccccc1)c1ccccc1 (configuration not stated) | -7% | -71* | i | -38% | -19% | -17
OC1CCCN(C(=S)NCc2ccccc2)C1 (configuration not stated) | -23% | -73* | ? | 2% | -28% | -2
CCN1C(C(=O)c2ccccc2)=C(OC(=O)c2ccccc2OC)c2ccccc2S1(=O)=O | 10µM* | . | ? | 4.5µM* | ? | 3
CNc1ccc(C=O)cc1I | -2% | . | . | 2% | . | .
CCn1c(=O)c2cc(C(=O)NCc3cc(OC)ccc3OC)sc2c2ccccc21 | 2.5µM* | . | i | -28% | -8% | -10
Cc1ccc(Cc2c(-c3ccc(Cl)cc3)nc3cc(C)ccn23)cc1 | 6% | ? | ? | -4% | 1% | -15
Cc1ccc2c(CNCc3cccs3)c(C(=O)O)n(Cc3ccc(F)cc3)c2c1 | ? | . | ? | -50% | -20% | -5
CC(=O)c1ccc(S(=O)(=O)Nc2cccc(-c3ccc(N4CCCCCC4)nn3)c2)cc1 | -11% | . | ? | -6% | 23% | -9
COc1ccc(/C=C/C(=O)c2ccc([N+](=O)[O-])o2)cc1 | ? | -75* | ? | -58% | ? | -28
CCOC(=O)[C@]12CCCC=C1N(CCC1=CCCCC1)C(=O)[C@H](CC(=O)NCc1cccs1)C2 | . | 15 | . | . | . | 1
CCOc1ccccc1Nc1ncnc2c1c(-c1ccccc1)cn2-c1ccc(OC)cc1 | 2% | . | . | -17% | . | -8
Cc1cccc(C(=O)NC2=NC(c3ccc(Cl)cc3)CC(=O)N2)c1 (configuration not stated) | ? | . | . | -33% | . | 2
Cc1ccc(Nc2nc(NCc3ccco3)nc3nccnc23)cc1C | 12% | . | . | -2% | . | .
OC(CN1CCN(c2ccccc2F)CC1)c1ccc(F)cc1 (configuration not stated) | 2% | -8 | i | -1% | -8% | 36*
CC(=NNC(=S)N1CCCCC1)c1cccc(C)n1 | 0.35µM* | -107* | ? | -53% | ? | 2
CC(=O)N1CCN(CC(C)(C)NS(=O)(=O)c2ccccc2)CC1 | 15% | 0 | i | -5% | 4% | 5
Cc1ccc(Sc2nnc(Cc3ccccc3)c3ccccc23)cc1 | 14µM* | -51* | i | 18µM* | ? | -61
Cc1ccc2sc(C)[n+](CCCS(=O)(=O)[O-])c2c1 | -1% | ? | i | -21% | -6% | -10
C[C@@H]1CC=C[C@H]2[C@H]1C(=O)N(Cc1ccccc1)[C@H]2c1ccc(-c2ccoc2)cc1F | ? | -62* | ? | -22% | -31% | -26
SMILES | TGFb inhibitor | DRD3 antagonist | S2 tox | HepG2 viability | ATXN2 expr inh | D3 ag
CC1CCN(CC(=O)Nc2cccc([N+](=O)[O-])c2)CC1 | -2% | -58* | i | -21% | 0% | -58
Cc1ccc(S(=O)(=O)N(CC(O)CN2CCOCC2)c2cc(Cl)ccc2Cl)cc1 (configuration not stated) | 3% | -54* | i | 0% | -9% | -18
CCCN1CCC2(CC1)NC(C(=O)O)Cc1c2[nH]c2ccccc12 (configuration not stated) | -8% | 10 | i | -15% | -13% | -2
CCC[C@@]1(CCc2ccccc2)CC(O)=C([C@H](CC)c2cccc(NS(=O)(=O)c3ccc(C(F)(F)F)cn3)c2)C(=O)O1 | . | . | i | . | . | 5
COc1ccc(/C=C/C(=O)NC(=S)NNC(=O)c2cnccn2)cc1 | -6% | 13 | ? | 8% | 14µM* | 5
CN(C)c1ccc(/C=C2\C=Cc3cc([N+](=O)[O-])ccc32)cc1 | -14% | . | . | -35% | . | .
CCCN(Cc1cc2ccccc2[nH]c1=O)C(=O)c1cccc([N+](=O)[O-])c1 | 6% | 9 | i | -4% | -15% | -7
Cc1oc(-c2ccccc2)nc1Cn1c(=O)cc(-c2ccccc2)c2c(C)nn(C)c21 | -1% | . | i | 7% | 7% | -7
CC(C)(c1ccccc1)c1ccc(OCCCNCCO)cc1 | -25% | -75* | ? | -93% | -32% | -3
COc1ccc(NC(=O)c2nc(S(=O)(=O)Cc3ccc(C)cc3)ncc2Cl)cc1 | . | . | . | 8.9µM* | . | -25
Cc1cc(Br)ccc1OCCCCN1CCC(C)CC1 | ? | -76* | i | -35% | -15% | -27
Cc1ccc(NC(=O)c2c(C)oc3ccc(O)c(CN4CCCCC4)c23)c(C)c1 | -17% | . | i | -39% | -22% | 2
O=C(c1cccs1)N1CCCC1 | -5% | 7 | i | -14% | 4% | 1
Cc1cccc(Cn2c(CNS(=O)(=O)c3ccc4c(c3)CCCC4)nc3cccnc32)c1 | ? | . | . | -34% | . | 13
O=S(=O)(Nc1cc(Cl)ccc1-n1cncn1)c1ccccc1Cl | -2% | -30 | i | -14% | 5% | -2
COc1ccc(/C=N/Nc2nc(-c3ccc(Cl)cc3)cc(C(F)(F)F)n2)c(OC)c1 | -3% | 10 | i | -2% | -2% | 2
O=C1N(c2ccccc2)C(c2ccccc2)C12CCCCC2 (configuration not stated) | -24% | 13 | i | -22% | 5% | -1
CC1=NN(c2nc3ccccc3[nH]2)C(=O)C1Cc1ccccc1 (configuration not stated) | ? | 1 | ? | 15% | 10µM* | 17
CC1CN(C(=O)CCC(=O)NCCCN2CCN(Cc3ccccc3)CC2)c2cc(Cl)ccc2O1 (configuration not stated) | ? | -90* | i | -33% | -26% | -2
Cc1nc2scc(-c3ccccc3)c2c(=O)n1N=C1C=CC(=O)C=C1 | -30% | -83* | . | -1% | 8%[11.3 µM] | -18
COc1ccc2c(Sc3ccc(Cl)cc3)c(C(=O)NCCCN3CCCCC3)[nH]c2c1 | ? | . | . | 16µM* | 25µM* | -18
COc1ccc(-c2nc3ncccc3n2O)cc1 | -4% | -16 | i | 14µM* | 26% | -10

High-throughput results (PubChem BioAssay)
